± gives the standard deviation.

The first test deals with MILI (PIWIL2) piRISC loaded with L1MC piRNA (26 nt). Nature of the test: pre-steady-state target cleavage rate (min^-1); guide: L1MC piRNA 5'p-UAACUAAAUACUAUGCAAGCUGUAGG; MIWI and MILI are mouse PIWI proteins and EfPiwi is from a freshwater sponge; tags in brackets are library labels; higher = faster piRNA-guided slicing of the target. The settings on record: auxiliary factor: 500 nM mouse GTSF1. The method, then: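 Cleave-'n-Seq: a library of target RNAs (target site embedded in constant flanks, ACAGCATTCCGCGTTAGTGATATCCG... 5' flank; DNA-blocked outside the site) at 0.1 nM was incubated with 1 nM active mouse MILI or MIWI piRISC (synthetic 5'-monophosphorylated piRNA guide) with or without 500 nM mouse GTSF1 at 33 °C for 1 min to 16 h. Uncleaved targets were sequenced and normalised to non-target controls, and the pooled three trials were fitted to a burst-and-steady-state model to give the pre-steady-state cleavage rate (min^-1; k3 is constrained to at most 1e-4). Sequence is the target site only; target names encode pairing extent (gX:gY) and contiguous / 1-mismatch / 2-mismatch / bulge geometry. Fits with R² ≤ 0 are excluded.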
Turning to UCCUCCUACAGGUUGGAUAGUAUUUAGUUA, the “pre-steady-state target cleavage rate” value stood at 0.205 ± 0.012.

Consider UCCUGGAUGUCGAAUCAUAGUAUUUAGUUA, for which the “pre-steady-state target cleavage rate” value was 0.00554 ± 0.0026.

Take UCCUGGAUGAGCUUGCAUAGUCAUUUAGUUA: the “pre-steady-state target cleavage rate” value was found to be 0.00477 ± 0.0039.

Consider UCCUGGAUGUCCUUGGAUAGUAUUUAGAUA, for which the “pre-steady-state target cleavage rate” value worked out at 0.129 ± 0.035.

For “UCCUGGAUGAGCUUGCAUAGUAUUUAGUUC [g2:g21:cont:t1C]”, the “pre-steady-state target cleavage rate” value worked out at 0.166 ± 0.014.

On to UCCUGCUACAGCUUGCAUCGUAUUUAGUUA, for which the “pre-steady-state target cleavage rate” value came out at 0.168 ± 0.022.

In the case of UCCUGGAUGUGCUUGCAAAGUUUUUAGUUA, the “pre-steady-state target cleavage rate” value came out at 0.00595 ± 0.0038.

With “UCCUGGAUCAGCUUGCAUAGUAUUUAGUUU [g2:g22:cont:t1U]”, the “pre-steady-state target cleavage rate” value stood at 0.357 ± 0.019.

As to UCCUGCUACAGCUUGCUUAGUAUAUAGUUA, the “pre-steady-state target cleavage rate” value was 0.206 ± 0.028.

As for UCCUCCUACACGAUGCAUAGUAUUUAGUAA, the “pre-steady-state target cleavage rate” value turned out to be 0.194 ± 0.026.

Consider UCCUGGAUGUCGUUGCAUAGUAUUUAGUGA, for which the “pre-steady-state target cleavage rate” value amounted to 0.193 ± 0.034.

As for UCCUGGAUGAGCAUGCAUAGUAUUUUGUUA, the “pre-steady-state target cleavage rate” value came out at 0.115 ± 0.025.

For “UCCUGGAUGAGCUUGCAUAGUAUUUAGUUA [g2:g21:cont:t1A]”, the “pre-steady-state target cleavage rate” value worked out at 0.244 ± 0.014.

In the case of UCCUCGUACAGCUUGCAUAGUAUUUAGUAA, the “pre-steady-state target cleavage rate” value turned out to be 0.24 ± 0.014.

For UCCUGCUACAGCUUGCAUUGUAUAUAGUUA, the “pre-steady-state target cleavage rate” value is 0.194 ± 0.028.

For UCCUCCUACAGCUGUGCAUAGUAUUUAGUUA, the “pre-steady-state target cleavage rate” value was 0.321 ± 0.017.

As for UCCUGCUACUCGUUGCAUAGUAUUUAGUAA, the “pre-steady-state target cleavage rate” value stood at 0.127 ± 0.02.

With UCCUGGAACAGGUUGCAUAGUAUUUAGUAA, the “pre-steady-state target cleavage rate” value amounted to 0.232 ± 0.02.

With UCCUGGUACAGCUUGCAUAGUAUUUAGAUA, the “pre-steady-state target cleavage rate” value was 0.149 ± 0.033.

UCCUCCUACAGCUUGCAUAGUAUUUUAGUUA: the “pre-steady-state target cleavage rate” value came out at 0.273 ± 0.019.

Take UCCUGGAUGAGCUUGCUAAGUAUUUAGUAA: the “pre-steady-state target cleavage rate” value amounted to 0.0109 ± 0.0046.

Take UCCUGGAUGUGCUUGCAUUGAAUUUAGUUA: the “pre-steady-state target cleavage rate” value stood at 0.00465 ± 0.0038.

Take UCCUGGAACAGCUUGCAUAGUAUUUAGUGA: the “pre-steady-state target cleavage rate” value came out at 0.229 ± 0.027.

Still in this test, the particulars now being: auxiliary factor: none (no GTSF1).
With UCCUCCUACAGGUUGGAUAGUAUUUAGUUA, the “pre-steady-state target cleavage rate” value came to 0.00699 ± 0.0018.

Consider “UCCUGGAUGAGCUUGCAUAGUAUUUAGUUC [g2:g21:cont:t1C]”, for which the “pre-steady-state target cleavage rate” value was 0.00562 ± 0.0029.

For the sequence UCCUGCUACAGCUUGCAUCGUAUUUAGUUA, the “pre-steady-state target cleavage rate” value was 0.006 ± 0.0019.

For the sequence UCCUGGAUGUGCUUGCAAAGUUUUUAGUUA, the “pre-steady-state target cleavage rate” value was found to be 0.0065 ± 0.0023.

Consider “UCCUGGAUCAGCUUGCAUAGUAUUUAGUUU [g2:g22:cont:t1U]”, for which the “pre-steady-state target cleavage rate” value is 0.0189 ± 0.0043.

Regarding UCCUGCUACAGCUUGCUUAGUAUAUAGUUA, the “pre-steady-state target cleavage rate” value stood at 0.00313 ± 0.0023.

In the case of UCCUCCUACACGAUGCAUAGUAUUUAGUAA, the “pre-steady-state target cleavage rate” value is 0.00362 ± 0.0022.

Turning to UCCUGGAUGUCGUUGCAUAGUAUUUAGUGA, the “pre-steady-state target cleavage rate” value was determined as 0.00426 ± 0.0027.

On to “UCCUGGAUGAGCUUGCAUAGUAUUUAGUUA [g2:g21:cont:t1A]”, for which the “pre-steady-state target cleavage rate” value was found to be 0.0101 ± 0.0024.

UCCUCGUACAGCUUGCAUAGUAUUUAGUAA: the “pre-steady-state target cleavage rate” value came to 0.00621 ± 0.0022.

Consider UCCUGCUACAGCUUGCAUUGUAUAUAGUUA, for which the “pre-steady-state target cleavage rate” value worked out at 0.00483 ± 0.0018.

As to UCCUCCUACAGCUGUGCAUAGUAUUUAGUUA, the “pre-steady-state target cleavage rate” value came to 0.00714 ± 0.0025.

As for UCCUGCUACUCGUUGCAUAGUAUUUAGUAA, the “pre-steady-state target cleavage rate” value was determined as 0.00373 ± 0.0021.

Regarding UCCUGGAACAGGUUGCAUAGUAUUUAGUAA, the “pre-steady-state target cleavage rate” value was found to be 0.00824 ± 0.0023.

In the case of UCCUGGUACAGCUUGCAUAGUAUUUAGAUA, the “pre-steady-state target cleavage rate” value is 0.00493 ± 0.0028.

For UCCUCCUACAGCUUGCAUAGUAUUUUAGUUA, the “pre-steady-state target cleavage rate” value came to 0.0124 ± 0.0038.

Take UCCUGGAACAGCUUGCAUAGUAUUUAGUGA: the “pre-steady-state target cleavage rate” value worked out at 0.00433 ± 0.0025.

Source of the values: the supplement of paper PMC10338343.
